Out of some 1,900 compounds screened, about 15 (0.8%) were called active. No stated cut-off is given here; in the data, active means luminescence above about 3900; inactive means the rest. Not all results are given here.
Target: D(1A) dopamine receptor (Homo sapiens) (UniProt P21728)
Assay: D1 receptor agonism without dopamine, confirmation, mechanism study for D1 allosteric modulator project, cell-based, HEK293 D1, CRE-luciferase, secondary assay 1 (AID 646)
Conditions: no dopamine, at 10 µM, hits give high values

D(1A) dopamine receptor (Homo sapiens), sequence (P21728 whole entry, looked up): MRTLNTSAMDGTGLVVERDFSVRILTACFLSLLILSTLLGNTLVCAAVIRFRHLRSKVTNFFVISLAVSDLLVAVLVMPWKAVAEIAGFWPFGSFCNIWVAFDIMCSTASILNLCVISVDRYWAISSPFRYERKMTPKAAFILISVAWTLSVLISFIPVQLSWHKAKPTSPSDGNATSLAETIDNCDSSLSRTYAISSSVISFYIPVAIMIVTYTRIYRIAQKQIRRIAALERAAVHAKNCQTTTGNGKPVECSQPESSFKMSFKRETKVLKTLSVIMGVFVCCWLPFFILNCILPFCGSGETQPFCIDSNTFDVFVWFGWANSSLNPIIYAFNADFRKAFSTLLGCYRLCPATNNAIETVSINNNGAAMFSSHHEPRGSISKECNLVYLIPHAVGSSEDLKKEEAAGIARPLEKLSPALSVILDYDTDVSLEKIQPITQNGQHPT

luminescence, inactive:
CN(C)c1nc(N)nc(CSc2nnnn2-c2cccc3ccccc23)n1 792
CCn1nc(C(=O)OCC(=O)N2c3ccccc3CC2C)c2ccccc2c1=O (stereo unspecified) 1520
CCC(=O)NC(=Nc1nc2ccccc2s1)NC(=O)CC 1420
CCOC(=O)c1cc(C)sc1NC(=O)C1CCC1 2190
COc1nc(NCc2ccc(Cl)cc2)nc(OC)n1 1580
COc1ccc(-c2nnco2)cc1OC 1540
CCOc1ccc2c(c1)cc(CN(C(=O)CC)C1CCCCC1)c1nnnn12 1650
CCn1c(=N)c(S(=O)(=O)c2ccc(F)cc2)cc2c(=O)n3ccccc3nc21 1820
Cn1c(=O)c2[nH]c(NCC3CCCO3)nc2n(-c2ccccc2)c1=O (stereo unspecified) 1520
O=C(NCc1ccccn1)c1ccc2nc(-c3ccco3)c(-c3ccco3)nc2c1 2040
CCn1ncc(C2=NOC(C(=O)Nc3ccccc3C(=O)OC)C2)c1C (stereo unspecified) 1280
COc1ccc(S(=O)(=O)N(C)CC(=O)Nc2ccc3c(c2)OCCO3)cc1OC 1540
CCOc1ccc(-c2nnn(CC(=O)N3CCN(c4ccc(OC)cc4)CC3)n2)cc1OCC 1540
CCCS(=O)(=O)N1CCC(C(=O)NCCc2ccc(OC)c(OC)c2)CC1 1810
Cc1ccc(C2CC(c3cccc(C)c3)n3nc(N)nc3N2)cc1 (stereo unspecified) 1850
CCCn1c(=NC(C)=O)c(C(=O)OCC)cc2c(=O)n3ccccc3nc21 1630
COc1ccc(S(=O)(=O)Nc2ccc(S(=O)(=O)N3CCCCC3)cc2)cc1OC 1540
CCOC(=O)/C=c1\s/c(=C\c2ccccc2OC)c(=O)n1CC(=O)N1CCOCC1 1600
FC(F)(F)c1cc(-c2ccco2)nc(N2CCOCC2)n1 1540
Cc1ccc(S(=O)(=O)c2c(N)n(C)c3nc4ccccc4nc23)cc1 1580
CC(=O)c1ccc(Oc2cc(C)nc(-n3nc(C)cc3C)n2)cc1 1560
CCCCc1c(O)nc2n(c1=O)CCS2 1610
CCNc1nc(NCC)nc(N(C)n2cnnc2)n1 1760
CCCSc1nc2c(c(=O)[nH]c(=O)n2C)n1CCc1ccccc1 1480
CCOc1cccc(-n2nnnc2-c2ccc(OC)cc2)c1 1540
COc1ccc(Nc2cc(C)nc(-n3nc(C)cc3C)n2)cc1 1750

Source: PubChem BioAssay AID646 (Vanderbilt High Throughput Screening Facility, 2007)
